# Measurements taken from PubChem BioAssay (NCI).
# This is part of a sample that, as a whole, favours compounds with a hit. Of some 83,000 tested, about 20% had one in any assay.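 In brief: 96-well plates, 48 h treatment, single concentration, percent growth endpoint.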 Active and inactive are the calls of the source.
# Test system: SNB-75 CNS
# Test: NCI-60 one-dose screen, 48 h (100 = growth as untreated, 0 = no growth, -100 = all killed)
# Conditions: 10 µM unless noted
# Description: Growth inhibition of the SNB-75 human tumor cell line is measured as a screen for anti-cancer activity. Cells are grown in 96 well plates and exposed to the test compound for 48 hours. Compounds are tested at a single concentration, which is 10^-5 M for most compounds. The reported endpoint is percent growth (GI% or GIPRCNT), where numbers from 0 - 100% represent growth inhibition, and numbers from -100% - 0 represent cell death. For example, a value of 40 represents 60% growth inhibition. A value of 0 means no net growth occurred over the course of the experiment. A value of -40 indicates 40% of cells at the beginning of the experiment died by the end of the experiment. A value of -100 means all cells are dead at the end of the experiment.
# NCI-60 Human Tumor Cell Lines Screen was performed using the standard one-dose NCI protocol, which is described in more detail at https://dtp.cancer.gov/discovery_development/nci-60/default.htm.
# Compounds with GIPRCNT values below 10 were considered active. Activity score was based on GIPRCNT using the following formula: […]
# Score is 0 for GIPRCNT values of 100 or above, 50 for GIPRCNT values of 0, and 100 for GIPRCNT values of -100.
row,Compound,growth
1,CCN(CC)CCOc1ccc(C(=C(c2ccccc2)C2CCCC2)c2ccc(OCCN(CC)CC)cc2)cc1,10.3% (inactive)
2,COc1ccccc1Cn1cc(C#N)c(N)c1C(=O)c1ccc(Br)cc1,81.1% (inactive)
3,CC1CCN(CC(=O)Nn2c(COc3ccccc3)nc3ccccc3c2=O)CC1,72.6% (inactive)
4,CN1CCN(c2ccc(Nc3nc(NCCCNS(=O)(=O)c4ccc(F)cc4)c4sccc4n3)cc2)CC1,78.5% (inactive)
5,NC(=S)n1c(=O)n(-c2cccc(C(F)(F)F)c2)c(=O)c2cc(-c3ccc(F)cc3F)ccc21,-24.9% (active)
6,CCCCCC[n+]1ccc(SCC(=O)n2ccc3ccccc32)c2ccccc21,100% (inactive)
7,COc1cc(/C=C2/C(=O)Nc3ccc(Cl)cc32)ccc1OCc1ccc(Cl)cc1,77.7% (inactive)
8,Cn1c(SCC(=O)c2ccc(F)cc2)nc2ccccc2c1=O,91.1% (inactive)
9,Clc1ccc2[nH]cc(-c3nn4cc(-c5cccnc5)nc4s3)c2c1,90.5% (inactive)
10,O=C(Nc1ccc(Cl)c(C(F)(F)F)c1)Nc1ccc2oc(=O)ccc2c1,58.6% (inactive)
11,N#Cc1c(-c2cccs2)cc(-c2cnccn2)nc1SCC(=O)N/N=C/c1cccs1,42.8% (inactive)
12,Nc1ncc(-c2ccc3ncnc(NCc4ccccc4)c3c2)cn1,41.2% (inactive)
13,CN1CCN(Cc2ccc(NC(=O)c3cncc(C#Cc4cnc5ccc(OC6CCOCC6)nn45)c3)cc2C(F)(F)F)CC1,-84.9% (active)
14,CN1CCN(Cc2ccc(NC(=O)c3cncc(C#Cc4cnc(N)nc4)c3)cc2C(F)(F)F)CC1,41.5% (inactive)
15,COc1cc(C(=O)c2cc(C(C)=O)c3c(C)cccn23)cc(OC)c1OC,64.6% (inactive)
16,O=C(/C=C/Nc1ccc(S(=O)(=O)Nc2ncccn2)cc1)c1ccc(N=Cc2c(O)[nH]c3ccccc23)cc1,102% (inactive)
17,CC(C)[C@H]1c2[nH]c3ccccc3c2C[C@H]2C(=O)N(CCCCCCC(=O)NO)CC(=O)N12,62.9% (inactive)
18,COc1ccc(/C=N/N=C(/c2ccccc2)c2ccc3nc(-c4ccc(Cl)cc4)[nH]c3c2)cc1,106% (inactive)
19,Brc1cccc(-c2cc(-c3cnc4c(c3)OCCO4)n[nH]2)c1,46.9% (inactive)
20,N#C/C(=C\c1cccc2c1OCO2)C(=O)Nc1sc2c(c1C#N)CCCC2,102% (inactive)

row,Compound,growth
1,CC(C)(O)c1cncc(-c2ccc3ncc(C#N)c(N4CCc5cc(F)c(Cl)cc54)c3c2)c1,-12.6% (active)
2,CC(C)(C)OC(=O)Nc1ccc(-c2cccc(Oc3ccc4nnc(Cl)n4n3)c2)cc1,126% (inactive)
3,CC(=O)OC[C@@]12Oc3c(cccc3-c3ccc(O)c4c3O[C@]3(COC(C)=O)C(=C4O)C(=O)C[C@H](C)[C@@H]3OC(C)=O)C(O)=C1C(=O)C[C@H](C)[C@@H]2OC(C)=O,-10.4% (active)
4,COC(=O)c1ccc(NC2=C(Cl)C(=O)c3nc(C)ccc3C2=O)cc1,106% (inactive)
5,CCCCc1nc2c(N)nc3ccccc3c2n1Cc1cccc(CN)c1,15.1% (inactive)
6,O=C(CSc1nnc(-c2ccc(Cl)cc2)n1-c1ccccc1)Nc1ccc(Cl)cc1,-11.2% (active)
7,NNc1nnc2nc(Nc3ccccc3)nc(Nc3ccc(S(N)(=O)=O)cc3)n12,90.6% (inactive)
8,Cc1ccc(-c2csc(N/N=C/c3cccs3)n2)cc1,81.9% (inactive)
9,CCOC(=O)C1=C(C)NC(C)=C(C(=O)OC(C)C)C1c1cccc(C#N)c1 (stereo not given),84.5% (inactive)
10,C#CCN(C)CCCOc1ccc(NC(=O)CCCCCCC(=O)NO)cc1Cl,26.3% (inactive)
11,Cn1cc(-c2nn3cc(-c4ccncc4)nc3s2)c2cc(Br)ccc21,45.9% (inactive)
12,CC1=C(C)C(=O)C(Nc2ccc3c(c2)OCO3)=C(Br)C1=O,74.3% (inactive)
13,O=C1Nc2cc(Cl)ccc2/C1=C\c1ccc(OCc2ccccc2)cc1,73.3% (inactive)
14,CCN(CC)c1ccc(/C=N/NC(=O)c2ccc(NS(C)(=O)=O)cc2)c(O)c1,48.1% (inactive)
15,COc1cccc2c1[C@H](OC)[C@]13O[C@@]1(C2=O)[C@H](O)[C@H](C)[C@@](O)(C(=O)[C@@H]1O[C@H]1C)[C@@H]3O,-61.7% (active)
16,O=C1C(SCc2ccccc2)=C(Cl)CN1c1ccccc1,92.2% (inactive)
17,CCCCN1C(=O)/C(=c2\sc3n(c2=O)C2C(NN=3)N(CC)C(=O)N2CC)c2cc(C)ccc21 (stereo not given),87.9% (inactive)
18,C/C(=C(/C)C1CC1CCNC1CCC(NC(=O)OC(C)(C)C)CC1)c1ccccc1 (stereo not given),60.1% (inactive)
19,CCNCCOc1ccc(/C(=C(/CC)c2ccc(Cl)cc2)c2ccc(OCCCN(C)C)cc2)cc1,-71.1% (active)
20,CSc1ccc(C(=NNS(=O)(=O)c2ccc(C)cc2)c2ccc(Cl)cc2)cc1,85.4% (inactive)
